Screens (PubChem)
Rows were chosen to be rich in hits. Some 2.9% of all compounds tested hit in one or more screens of this group.
FadD28 binding = inhibitors of FadD28 bisubstrate probe binding, primary screen, biochemical, fluorescence polarization, single point. Mycobacterium tuberculosis FadD28 fatty-acid-AMP ligase. inhibition, % at 12.5 µM. actives 0.22% (n = 360,000). AID 588549, 2011; in the data active = inhibition above about 8.5%, passing the limit was not always enough; inconclusive = no clear call, values can overlap the other calls
Mtb hypoxia rep = PubChem AID 1159583; M. tuberculosis hypoxia-regulated fluorescent reporter, fluorescence; fluorescence inhibition, % (concentration not given with the values); actives 0.1% (n = 300,000); in the data active = fluorescence inhibition mostly above about 23%, no sharp cut-off; inactive = mostly below about 17%
BioA inh-1 = M. tuberculosis BioA enzyme inhibitors, primary screen, biochemical, plate reader, single point, HTS; actives 0.096% (n = 360,000); purified M. tuberculosis BioA enzyme; inhibition, % at 9.99 µM; in the data active = inhibition above about 40%; inconclusive = no clear call, values can overlap the other calls
FBA Mtb inh = Mtb FBA enzyme inhibitors, primary screen, biochemical, fluorescence, strain H37Rv. Fructose-bisphosphate aldolase (Mycobacterium tuberculosis (strain ATCC 25618 / H37Rv)), …. purified M. tuberculosis FBA, fluorescence read-out. inhibition, % at 1 µM. actives 2.3% (n = 360,000); in the data active = inhibition above about 27%
Target sequence (P9WQA3 whole entry, looked up): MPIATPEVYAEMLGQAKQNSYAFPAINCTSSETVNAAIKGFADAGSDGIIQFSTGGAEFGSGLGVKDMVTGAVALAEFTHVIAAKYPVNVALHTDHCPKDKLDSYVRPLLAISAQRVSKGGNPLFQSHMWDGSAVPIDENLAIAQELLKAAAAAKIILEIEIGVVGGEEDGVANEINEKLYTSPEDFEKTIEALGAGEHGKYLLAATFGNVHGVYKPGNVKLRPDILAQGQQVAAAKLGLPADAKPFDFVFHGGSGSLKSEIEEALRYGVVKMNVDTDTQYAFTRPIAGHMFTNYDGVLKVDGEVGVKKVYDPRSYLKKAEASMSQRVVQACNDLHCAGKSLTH
GDH-TPI counter = GDH-TPI coupling enzyme inhibitors, primary screen, artefact control for M. tuberculosis FBA inhibitor project, biochemical, absorbance, full deck; AID 588335, 2011; GDH-TPI coupled enzyme counterscreen, NADH absorbance; actives 1.2% (n = 360,000); inhibition, % at 4.8 µM; in the data active = inhibition above about 30%
BioA inh-2 = Mtb BioA enzyme inhibitors, dose response, biochemical, plate reader, cherry-pick samples, set 03 | shares compounds with BioA inh-1 | purified BioA enzyme | max activity, % | 310 tested, under 10 active;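 note: top concentration of the dilution series was 10 µM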
HepG2 tox 2 = cytotoxicity in HepG2 cells, dose response, cytotoxicity control, cell-based, plate reader, cherry-pick, two tests. max activity, %. 310 tested, under 10 active. shares compounds with BioA inh-1
3T3 cytotox 5 = cytotoxicity in NIH3T3 fibroblasts, dose response, cytotoxicity control, cell-based, plate reader, cherry-pick, two tests | shares compounds with BioA inh-1 | activity change, negative = cytotoxicity, % at 26 µM | 310 tested, under 10 active
Numbers stand for hits; 0 = inactive; ? = inconclusive; - = not tested or not shown. Unless noted, the rule behind the calls is not given here.

SMILES | FadD28 binding | Mtb hypoxia rep | BioA inh-1 | FBA Mtb inh | GDH-TPI counter | BioA inh-2 | HepG2 tox 2 | 3T3 cytotox 5
COc1ccc(-c2oc3cc(O)c(OC)c(O)c3c(=O)c2OC)cc1O | 0 | - | - | 0 | 0 | - | - | -
Cc1nnc(N2CCC(C(=O)N3CCCCC3)CC2)c2nn(-c3ccc(Cl)cc3)c(C)c12 | 0 | 0 | 51 | 0 | 0 | 0 | 0 | 0
C[C@H]1CN([C@@H](C)CO)C(=O)c2ccccc2-c2ccccc2CO[C@H]1CN(C)CC1CC1 | - | - | 0 | - | - | - | - | -
Cc1cccc(-c2ccc3c(c2)C2CC3CCN2)c1 (stereo not given) | 0 | - | 55.6 | 0 | 0 | 0 | 0 | 0
CCCN(CCC)Cc1c(C(=O)N/N=C/C(C)=C\c2ccco2)nnn1-c1nonc1N | 0 | - | 0 | 0 | 0 | - | - | -
O=C(Nc1ccc(N2CCOCC2)c(Cl)c1)c1cccnc1 | 0 | - | 47 | 0 | 0 | 0 | 0 | 0
CO[C@H]1CN(C)C(=O)c2ccc(NC(C)=O)cc2OC[C@@H](C)N(C(=O)C2CCCCC2)C[C@H]1C | - | - | 53 | - | - | 0 | 0 | 0
O=C(c1ccc(Br)s1)N1CCN(Cc2ccc3c(c2)OCO3)CC1 | 0 | 0 | 59 | 0 | 0 | 0 | 0 | 0
Cc1c(NC(=O)c2cc3ccccc3o2)cccc1-n1cnnn1 | 0 | - | 46.4 | 0 | 0 | 0 | 0 | 0
C[C@@H]1CN([C@@H](C)CO)C(=O)c2cc(C#Cc3cccnc3)cnc2O[C@H]1CN(C)S(C)(=O)=O | - | - | 74 | - | - | 0 | 0 | 0
CCOC(=O)c1ccc2c(c1)nc(SCc1cn3ccsc3n1)n2CC | 0 | 0 | 53 | 0 | 0 | 0 | 0 | 0
O=c1cc(-c2ccc(O)cc2)oc2ccccc12 | 0 | - | 0 | 0 | 0 | - | - | -
C[C@@H]1CCCCO[C@H](CN(C)C(=O)C2CCCCC2)[C@H](C)CN([C@@H](C)CO)C(=O)c2cc(NC(=O)Nc3cccc4ccccc34)ccc2O1 | - | - | 0 | - | - | - | - | -
O=C(C1CC1)N1CC[C@@H]2[C@H](CO)Nc3ccc(Br)cc3[C@@H]21 | - | - | 84.5 | - | - | ? | 0 | 0
CCC(=O)NC[C@@H]1[C@H](c2ccccc2)[C@@H](CO)N1C(=O)C1CCC1 | - | - | 0 | - | - | - | - | -
COc1cccc(-c2ccc3c(c2)[C@H]2[C@H](CCN2C(=O)C2CCC2)[C@@H](CO)N3)c1 | - | - | 59.8 | - | - | 0 | 0 | 0
Cc1cc2c(c(C)c1CCOC1OC(CO)C(O)C(O)C1O)C(=O)C(C)C2O (stereo not given) | - | 0 | - | - | - | - | - | -
CCN(C(=S)Nc1cccnc1)c1ccccc1 | 0 | 0 | 0 | 0 | 0 | - | - | -
CNC[C@H]1OCCCC[C@@H](C)Oc2ccc(NC(=O)c3ccncc3)cc2C(=O)N([C@@H](C)CO)C[C@H]1C | - | - | 0 | - | - | - | - | -
O=C(c1cccc(F)c1)N1CC[C@@H]2[C@H](CO)Nc3ccc(-c4cccc(F)c4)cc3[C@@H]21 | - | - | 41 | - | - | 0 | 0 | 0
COCC=CC1=CC2=CC(=O)C(C)(OC(=O)c3cnc4ccccc4n3)C(=O)C2=CN1Cc1ccco1 (stereo not given) | - | 0 | - | - | - | - | - | -
COc1ccc(CCn2c(N)c(C(=O)NCc3ccco3)c3nc4ccccc4nc32)cc1OC | 0 | 0 | 0 | 0 | 0 | - | - | -
O=C(COc1ccc2ccc(=O)oc2c1)Nc1cccnc1 | 0 | 0 | 49.2 | 0 | 0 | 0 | 0 | 0
CSC1=C(C#N)C(=O)NC(c2ccccc2O)S1 (stereo not given) | 0 | 0 | - | 0 | 0 | - | - | -
N#C/C(=C(\O)c1ccco1)c1ccccn1 | 0 | - | 0 | 0 | 0 | - | - | -
SMILES | FadD28 binding | Mtb hypoxia rep | BioA inh-1 | FBA Mtb inh | GDH-TPI counter | BioA inh-2 | HepG2 tox 2 | 3T3 cytotox 5
O=C(Nc1ccc2c(c1)OCO2)c1cccs1 | 0 | 0 | 0 | 0 | 0 | - | - | -
CCC1=C2CCC3C(=O)N(CC)C(=O)C3C2[C@@]2(Cc3ccccc3)C(=O)N(Cc3ccccc3)C(=O)N2C1=O (stereo not given in full) | - | 0 | - | - | - | - | - | -
COC(=O)c1c(C(=O)OC)c(-c2ccc(F)cc2)n2c1CS(=O)C2 (stereo not given) | 0 | 0 | 60 | 0 | 0 | 0 | 0 | 0
COC(=O)[C@@H]1[C@@H](CO)[C@@H]2Cn3c(ccc(C4=CCCCC4)c3=O)[C@@H]2N1C(=O)C1CC1 | - | - | 0 | - | - | - | - | -
COc1cccc(CNC(=O)C[C@@H]2CC[C@H]3[C@@H](COc4ccc(NC(C)=O)cc4C(=O)N3C)O2)c1 | - | - | 0 | - | - | - | - | -
C[C@H]1CN([C@@H](C)CO)C(=O)c2cc(NS(=O)(=O)c3ccc(Cl)cc3)ccc2O[C@H]1CN(C)S(=O)(=O)c1cn(C)cn1 | - | - | 0 | - | - | - | - | -
CCN(CC)S(=O)(=O)c1ccc(NC(=O)c2ccc(Cl)nc2)cc1 | 0 | 0 | 52 | 0 | 0 | 0 | 0 | 0
O=C(Nc1ccc(F)cc1)N[C@H]1CC[C@H](CCn2cc(-c3ccccc3F)nn2)O[C@H]1CO | - | - | 0 | - | - | - | - | -
COc1ccc(Cc2c(-c3ccc(OC)c(OC)c3)nc3c(C)cc(Br)cn23)c(C)c1 | 0 | - | 69 | 0 | - | 0 | 0 | 0
COC(=O)c1ccc2c(c1)C(C)(C)C(/C=C/c1ccc(O)cc1)=[N+]2C | 0 | 0 | - | 0 | 0 | - | - | -
O=C(c1ccc2c(c1)OCO2)N1CC[C@@H]2[C@H](CO)Nc3ccc(-c4ccc(F)cc4)cc3[C@@H]21 | - | - | 90 | - | - | 0 | 0 | 0
CN1c2ccc(-c3cccc(F)c3)cc2[C@H]2[C@H](CCN2C(=O)c2ccncc2)[C@@H]1CO | - | - | 69.1 | - | - | 0 | 0 | 0
O=C(COc1ccccc1)NCc1ccccc1 | - | - | 0 | 0 | 0 | - | - | -
O=C(Nc1cccnc1)c1ccc(N2CCCC2)c([N+](=O)[O-])c1 | 0 | 0 | 72 | 0 | 0 | 0 | 0 | 0
O=C(O)c1ccc(NN=CC2=C(N3CCOCC3)/C(=C\c3ccccc3)CC2)cc1 | - | 0 | - | - | - | - | - | -
Cc1cc(C(=O)CSc2nncs2)c(C)n1-c1ccc2c(c1)OCO2 | 0 | 0 | 49 | 0 | 0 | 0 | 0 | 0
CCC(Sc1nc2ccsc2c(=O)n1Cc1ccc(C(=O)O)cc1)C(=O)Nc1cccc(OC)c1 (stereo not given) | 0 | - | 75 | 0 | 0 | 0 | 0 | 0
CON=C(CS(=O)(=O)Cc1ccc(OC)cc1)c1ccc(Cl)cc1 | - | 0 | - | - | - | - | - | -
COC(=O)C[C@@H]1C[C@@H]2c3cc(NC(=O)c4cccnc4)ccc3O[C@@H]2[C@@H](CO)O1 | - | - | 51 | - | - | 0 | 0 | 0
CCOC(=O)Cn1c(=O)cc(C)c2ccccc21 | 0 | 0 | - | 0 | 0 | - | - | -
